Measured values published in ChEMBL document CHEMBL4513216, “Probing the Open Global Health Chemical Diversity Library for Multistage-Active Starting Points for Next-Generation Antimalarials” (ACS Infect Dis, 2020).
About 8,600 (12%) of roughly 69,000 compounds showed an effect of 50% or more. The sample holds strong results, similar compounds and a random draw of the others, so the mix is not that of the screen.

test system: Plasmodium berghei; assay: Screen against P. berghei liver stage (PbLuc), transformed with Luciferase, at 10uM; assay type: functional, HepG2; details: tested at 10 uM

Row | Structure (SMILES) | INHIBITION [%]
1 | CC(C)C(=O)NC1CCN(Cc2cccc3c2OCCO3)CC1 | 6.81
2 | Cc1ccc(N2CCOC(C)(C(=O)N(C)C)C2)nn1 (centres undefined) | 18.3
3 | Cc1nc(CC(=O)N2CCCN(c3ccc(C#N)cc3)CC2)cs1 | -11.8
4 | Cc1noc(C2(C)CCCN(C(=O)c3cnn(C)c3)C2)n1 (centres undefined) | 24.4
5 | CCOC(=O)c1cc(C(C)(O)CCC=C(C)C)on1 (centres undefined) | 37.8
6 | CC(C)N1CCc2c(c(COc3cccnc3)nn2CC2CC2)C1 | 12.7
7 | COCC[C@]1(O)CCN(C2CCN(C(=O)C3CCC3)CC2)C[C@H]1C | 36.4
8 | Cc1cc(CNC(=O)Cc2c(C)nc3cc(=O)[nH]n3c2C)no1 | 31.1
9 | c1ccc(N2CCCC3(CCN(Cc4nccs4)C3)C2)nc1 (centres undefined) | 29.1
10 | O=C(NCC1CC1)c1n[nH]c2c1CNCC2 | -8.51
11 | Cc1cccc(N2CCc3ncc(CNc4ccccn4)n3CC2)n1 | -26.1
12 | c1ccc(Cc2nc(C3CC3)nn2-c2ccc3c(c2)OCCO3)nc1 | -52.4
13 | N#Cc1c(N)nc2c(c1C1CCOC1)CCc1cc(O)ccc1-2 (centres undefined) | -3.12
14 | CC(=O)N1CC[C@H]2OCC[C@@H](C(=O)NCc3ccco3)[C@H]2C1 | 35.7
15 | CCS(=O)(=O)N1CC[C@@H]2[C@H](CC1)N(CC(C)C)CCS2(=O)=O | -34.6
16 | CN1CCC(NC(=O)c2cc(Br)cc(Cl)c2O)C1=O (centres undefined) | 20
17 | NC(c1ccc(Cl)cc1)c1cccs1 (centres undefined) | 22.5
18 | CN(C(=O)Cc1ccc(NC(=O)NC2CCC2)cc1)c1ccccc1 | 55.3
19 | COCCN1CCC2(C1)c1ccccc1S(=O)(=O)N2C (centres undefined) | 40.5
20 | Cc1nc(-c2cccc(N3CCC(N[C@@H]4CCOC4)CC3)c2)cs1 | 44.1
21 | CCOCc1nc(-c2cccc(OC)c2OC)n(C2CCN(C)CC2)n1 | 21.2
22 | COc1ccccc1C(=O)N1CC(=O)N(Cc2ccco2)CC(O)C1 (centres undefined) | 26.8
23 | O=c1c2sccc2nc2n1CCN(Cc1cc(F)ccc1F)CC2 | 3.91

Row | Structure (SMILES) | INHIBITION [%]
24 | O=C(CSCCN1CCOCC1)N1CCCCCC1 | 44.1
25 | CC(C)CN1CCN(C(=O)NCc2cccnc2-n2cccn2)CC1 | 11
26 | Cc1nn(C)c2c(=O)n(Cc3ccc(C#N)cc3)nnc12 | 8.15
27 | CC(=O)N(Cc1ncc(C)o1)C1CCN(Cc2ccccc2F)C1 (centres undefined) | -19.9
28 | CCC(CO)NCc1ccc(-c2ccc(F)c(Cl)c2)o1 (centres undefined) | 18.8
29 | O=C(NC1CC1)c1cc2c(nc1O)CC(c1cccs1)CC2=O (centres undefined) | 75.2
30 | CN1CCOC(CNCCc2ccccn2)C1 (centres undefined) | 39.5
31 | N#Cc1ccc(OCC(O)CN2CCC(Cn3cccn3)CC2)cc1 (centres undefined) | 5.7
32 | O=C1CN(c2cc(-c3ccccc3F)nc3ccnn23)CCCN1 | 6.11
33 | CC(C)CN1CC2(CCN(C(=O)C3CSC(C)(C)C(=O)N3)CC2)CC1=O (centres undefined) | 12
34 | Cn1nnnc1SCCC(=O)NCC1Cc2ccccc2O1 (centres undefined) | -0.554
35 | Cc1cc(C(=O)N2CCN[C@H](C)C2)c2ccc(F)cc2n1 | 12.2
36 | CCCNC(c1cccnc1)c1ccc(F)cc1F (centres undefined) | 12.9
37 | CCc1n[nH]c(C2CN(C(=O)Cn3ccccc3=O)CCO2)n1 (centres undefined) | 53
38 | O=S(=O)(Cc1ccccc1)NCC1CCN(c2cnccn2)CC1 | -45.8
39 | c1cc(CC2CCCNC2)nc(NCCc2cnccn2)c1 (centres undefined) | 32.3
40 | O=C(NC1CCC1)[C@@H]1CCO[C@@H]2CCN(C3CCCC3)C[C@@H]21 | 53.4
41 | CCS(=O)(=O)N1Cc2ccccc2CC1C(=O)OCc1cc(C)no1 (centres undefined) | 60.2
42 | Cc1nc(C)n(CC2CCCN(c3ncnc4ccccc34)C2)n1 (centres undefined) | 88.2
43 | CCN1CC(Oc2ccc(Cl)cc2)=NC(SCC(=O)c2ccccc2)=N1 | 55.5
44 | COCC1CN(S(C)(=O)=O)Cc2ncn(CC3CC3)c21 (centres undefined) | -3.1
45 | COCCN1CCC(c2nc3ccc(-c4ccccc4)cn3n2)CC1 | -18.4
46 | CN(C)Cc1csc(-c2nccn2Cc2ccsc2)c1 | 66.1

Row | Structure (SMILES) | INHIBITION [%]
47 | CN1CCC(N2CC[C@H](c3nc4ccc(C(F)(F)F)cc4[nH]3)C2)CC1 | 24.3
48 | CN(C)C(=O)[C@H]1C[C@@H]2CCN(C3CCOCC3)C[C@@H]2O1 | -0.371
49 | CS(=O)(=O)N1CCc2[nH]nc(Cc3cccs3)c2C1 | 0.472
50 | Cc1nn2c(N3CCC(O)CC3)cc(-c3ccccc3)nc2c1C | 41.8
51 | O=C(N1CCOCC1)N1CCC2(CC1)CN(c1ccccn1)CCO2 | 67.2
52 | CCCc1nc(Nc2cccc(C(N)=O)c2)c2c(n1)c(C)nn2CC | -28.15
53 | Cc1ncsc1CCN(C)Cc1ccc(Br)o1 | 47.1
54 | Cc1nc(NCCN2CCCC2=O)cc(C2CN(C)CCO2)n1 (centres undefined) | -17.9
55 | COc1c(CNCCNC(=O)c2ccc(C)cc2)c(C(C)C)nn1C | -79.3
56 | COc1ncccc1NC(=O)N(Cc1ccco1)C1CC1 | -18
57 | Cc1nc(C2CCCN(C(=O)c3cccc4c3OCO4)C2)sc1C (centres undefined) | 40
58 | O=C(c1cccc(-c2ncc[nH]2)c1)N1CCC(N2CCCC(O)C2)CC1 (centres undefined) | 57.2
59 | Cc1ccc(-n2ncc(C(=O)NCC3CCS(=O)(=O)C3)c2C)cc1 (centres undefined) | -24.2
60 | O=C(NC[C@]12COC[C@H]1CN(Cc1nccs1)C2)N1CCCC1 | -20.5
61 | Cc1ccc(CNC(c2cccc(F)c2)c2nccn2C)o1 (centres undefined) | 24.2
62 | O=C(N1CCOCC1)[C@@]12CCO[C@@H]1CCN(Cc1ccncc1)C2 | 83.2
63 | Cc1cc(C(=O)N(C)Cc2ccoc2)c(NC(=O)C(C)(C)C)s1 | -28.9
64 | CC(C)n1ncc2cc(NC(=O)N3CCC(N4CCCC4)C3)cnc21 (centres undefined) | 53.3
65 | COc1cccc(-c2c[nH]c(C)n2)c1F | -114
66 | Cn1ccnc1C(=O)NC[C@H]1OC[C@@H]2CCN(S(C)(=O)=O)C[C@@H]21 | 52.1
67 | CN(C)c1cccc(CNC(=O)Nc2cc(C#N)ccc2Cl)n1 | 15.8
68 | CS(=O)(=O)N1C[C@H]2CCCN(Cc3nccs3)[C@H]2C1 | 33.4
69 | COCCN1C[C@H]2CCN(c3ncccn3)CC[C@H]2S1(=O)=O | 82.9
